We go through eleven molecules from PubChem BioAssay (NCATS).

A short description of assay [1]: Dual reporter qHTS for agonist of Pregnane X Receptor (hPXR) against the NCATS DSHEA and TCM libraries: Fluorescence readout (AID 1920058). Note: 0% is about no effect. An outline of the steps: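 hPXR-Luc HepG2 cells (2000/well) in phenol red-free medium with charcoal-stripped FBS attached for 5 h, then were exposed to compounds for about 24 h at 37 °C. Viability was read by CellTiter-Fluor fluorescence (Ex/Em 405/540 nm) after 1 h.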
(In general: Quantitative high-throughput screening tests each substance at several concentrations.)

Assay [2] deals with Nuclear receptor subfamily 1 group I member 2 (Homo sapiens) (UniProt O75469). The experiment in a line: Dual reporter qHTS for agonist of Pregnane X Receptor (hPXR) against the NCATS DSHEA and TCM libraries: Luminescence readout (AID 1920059). Note: 0% is about no effect. An outline of the steps: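 Luminescent PXR reporter read (ONE-Glo) after a CellTiter-Fluor viability read, following 24 h, 37C treatment of HepG2 cells stably carrying hPXR-Luc.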
Sequence of Nuclear receptor subfamily 1 group I member 2 (Homo sapiens) (O75469 whole entry, looked up): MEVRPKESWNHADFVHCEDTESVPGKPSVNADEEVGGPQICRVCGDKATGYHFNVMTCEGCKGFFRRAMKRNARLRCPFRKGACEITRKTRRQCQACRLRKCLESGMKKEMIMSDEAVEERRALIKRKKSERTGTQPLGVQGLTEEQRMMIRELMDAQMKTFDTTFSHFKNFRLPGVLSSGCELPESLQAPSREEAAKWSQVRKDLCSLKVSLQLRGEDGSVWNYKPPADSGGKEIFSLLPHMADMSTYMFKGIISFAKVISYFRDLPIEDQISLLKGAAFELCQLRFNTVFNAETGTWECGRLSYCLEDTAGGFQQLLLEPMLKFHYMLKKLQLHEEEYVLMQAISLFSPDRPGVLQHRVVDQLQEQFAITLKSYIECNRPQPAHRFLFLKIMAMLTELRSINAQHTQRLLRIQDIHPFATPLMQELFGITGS

For assay [3] the target is unchanged. The experiment in a line: Dual reporter qHTS for antagonist of Pregnane X Receptor (hPXR) against the NCATS DSHEA and TCM libraries: Luminescence Readout (AID 1920060).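 Note: HepG2 cells carrying hPXR luciferase reporter stimulated with rifampicin at 2 µM; 0% is about no effect.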 An outline of the steps: (§1)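 hPXR-Luc HepG2 cells exposed 24 h at 37 C to compounds with 2 uM rifampicin in antagonist mode; luciferase luminescence measured by ONE-Glo, with CellTiter-Fluor viability read beforehand.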

Assay [4] is described as follows: Dual reporter qHTS for antagonist of Pregnane X Receptor (hPXR) against the NCATS DSHEA and TCM libraries: Fluorescence Readout (AID 1920061). Note: 0% is about no effect. Put shortly:
as §1

The next assay relates to 7G8. The experiment in a line: qHTS profiling for inhibitors of Plasmodium falciparum proliferation (AID 504749).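 For activity, negative = inhibition: 0% = DMSO vehicle and full inhibition = artemisinin control.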 Note: nearly all actives have a fitted effect of over 60% in size. Note: potency is the fitted concentration of half-maximal effect. The settings on record: P. falciparum in erythrocytes, SYBR Green DNA, 72 h; series mostly up to 28.7 µM. An outline of the steps: (§2)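 Three-day growth assay of blood-stage parasites in erythrocytes (0.3% parasitemia, 2.5% hematocrit) at 37 C, 5% CO2, quantified by SYBR Green DNA staining after overnight detergent lysis.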

The subject of the next assay is AA1029. Described as above. The settings on record: P. falciparum in erythrocytes, SYBR Green DNA, 72 h; series mostly up to 28.7 µM. Put shortly: as §2
For the next assay, the system named is AS120. The assay is described as above. As to conditions: P. falciparum in erythrocytes, SYBR Green DNA, 72 h; series mostly up to 28.7 µM. An outline of the steps:
as §2

The subject of the next assay is ATS95. Described as above. As to conditions: P. falciparum in erythrocytes, SYBR Green DNA, 72 h; series mostly up to 28.7 µM. An outline of the steps:
as §2

The next assay concerns C2A. The assay is described as above. The settings on record: P. falciparum in erythrocytes, SYBR Green DNA, 72 h; series mostly up to 28.7 µM. An outline of the steps: as §2
In the next assay the test system is CP185. The description is as above. As to conditions: P. falciparum in erythrocytes, SYBR Green DNA, 72 h; series mostly up to 28.7 µM. Put shortly: as §2
The next assay has as its system CP191. The description is as above. As to conditions: P. falciparum in erythrocytes, SYBR Green DNA, 72 h; series mostly up to 28.7 µM. An outline of the steps:
as §2

The next assay has as its system CP194. The description is as above. As to conditions: P. falciparum in erythrocytes, SYBR Green DNA, 72 h; series mostly up to 28.7 µM. An outline of the steps: as §2
Assay [5] is described as follows: qHTS drug screen for cell cycle checkpoint inhibitors in PARPi-resistant BRCA-mutant ovarian cancer cell lines. (AID 1963452; calls by dose curve). As to conditions: PEO1/OlaR viability, CellTiter-Glo luminescence, 96 h, stronger effect = lower value. An outline of the steps:
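PEO1, PEO4 and PEO1/OlaR ovarian cancer cells, 600 per well, exposed 96 h at 37C to a dilution series. Viability read by CellTiter-Glo luminescence, normalized to DMSO and empty wells; activity summarized as Z-AUC.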

The subject of the next assay is ATS189. The experiment in a line: qHTS profiling for inhibitors of Plasmodium falciparum proliferation (AID 504749).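 For activity, negative = inhibition: 0% = DMSO vehicle and full inhibition = artemisinin control.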 Note: nearly all actives have a fitted effect of over 60% in size. Note: potency is the fitted concentration of half-maximal effect. The settings on record: P. falciparum in erythrocytes, SYBR Green DNA, 72 h; series mostly up to 28.7 µM. Put shortly:
as §2

Experiment in assay [6]: as above
As to conditions: P. falciparum in erythrocytes, SYBR Green DNA, 72 h; for activity, negative = inhibition: at 28.7 µM (top of the series). Put shortly:
as §2

The next assay deals with 3D7. Described as above. As to conditions: P. falciparum in erythrocytes, SYBR Green DNA, 72 h; series mostly up to 28.7 µM. An outline of the steps:
as §2

A further assay has as its system CP192. The description is as above. The settings on record: P. falciparum in erythrocytes, SYBR Green DNA, 72 h; series mostly up to 28.7 µM. An outline of the steps: as §2
The next assay deals with CP201. Described as above. As to conditions: P. falciparum in erythrocytes, SYBR Green DNA, 72 h; series mostly up to 28.7 µM. Put shortly: as §2
The test system of another assay is CP203. The assay is described as above. As to conditions: P. falciparum in erythrocytes, SYBR Green DNA, 72 h; series mostly up to 28.7 µM. An outline of the steps: as §2
Another assay relates to CP211. Described as above. As to conditions: P. falciparum in erythrocytes, SYBR Green DNA, 72 h; series mostly up to 28.7 µM. Put shortly:
as §2

The mark [7] stands for this setting: measured here: PEO1 parental Z-AUC.

Molecules are shown by their SMILES. Results filed as inconclusive are left out. The source made the active and inactive calls. Unless noted, calls come from the whole dose curve; as a rule, active = well fitted curve in the direction sought with a large enough effect; inconclusive = small, poorly fitted or top-dose-only effect, or another doubt; inactive = no such curve, though single readings can be large; an effect the other way counts as inactive or inconclusive.

On to `C[N+](C)(C)CCO`, for which the molecule was classed as inactive in assay [1], in assay [2], in assay [3] and in [4].
As for `CC(NCCC(c1ccccc1)c1ccccc1)c1ccccc1` (stereo not given), the Potency in the assay with 7G8 was 2.24 µM (active); in the assay on AA1029, 12.6 µM (active); in the assay with AS120, 11.2 µM (active); in the assay with ATS95, 11.2 µM (active); with C2A, 10 µM (active); in the assay with CP185, 8.91 µM (active). For the same molecule, the Potency with CP191 was 10 µM (active); with CP194 it was 15.1 µM (active).
Regarding `Nc1ccc2cc3ccc(N)cc3nc2c1`, the Potency with 7G8 is 2.24 µM (active).
On to `CCCCCCOC(=O)NC(=N)c1ccc(NCc2nc3cc(C(=O)N(CCC(=O)OCC)c4ccccn4)ccc3n2C)cc1`, for which the Z-AUC in assay [5] was 1.19 (inactive); in [5] (setting [7]), 0.495; in [5] (measured here: PEO4 Z-AUC), 0.615.
On to `CN1CCCN(C(c2ccccc2)c2ccc(Cl)cc2)CC1` (stereo not given), for which the Potency in the assay on 7G8 is 8.91 µM (active); in the assay with AA1029 it was 7.94 µM (active); in the assay on AS120, 11.2 µM (active); in the assay on ATS189, 10 µM (active); with ATS95, 11.2 µM (active); in the assay with C2A, 11.2 µM (active). Further, the Potency with CP191 was 10 µM (active).
For the molecule `CN1CCCN=C1/C=C/c1cccs1`, the Z-AUC was 0.33 (inactive) in assay [5], 0.491 in assay [5] (setting [7]) and 0.415 in assay [5] (measured here: PEO4 Z-AUC).
For the molecule `CCCCCCCCCCCCCC[N+](C)(C)C`, the Potency in [6] (parasite line A) was 5.01 µM (active); in assay [6] (parasite line B), 7.08 µM (active); with 3D7, 3.98 µM (active); in the assay on 7G8, 2.24 µM (active); with AA1029 it was 4.47 µM (active); in the assay with AS120, 5.62 µM (active). Besides, the Potency was 5.62 µM (active) with ATS189; 7.08 µM (active) in the assay with ATS95; 3.98 µM (active) in the assay on C2A; 5.62 µM (active) with CP185; 4.47 µM (active) with CP191; 6.01 µM (active) in the assay on CP192. Also, the Potency in the assay on CP194 is 6.75 µM (active); with CP201 it was 12 µM (active); with CP203, 6.75 µM (active); in the assay with CP211 it was 6.01 µM (active).
Consider `O=S(=O)(O)c1ccc2nc(-c3ccccc3)[nH]c2c1`, for which the activity, negative = inhibition in [6] (parasite line A) is 7.74% (inactive); in assay [6] (parasite line B), 3.12% (inactive). Further, the Potency entry in the assay with 3D7, in the assay on 7G8, with AA1029, with AS120, in the assay with ATS189 and with ATS95 was “inactive” each time. Moreover, the Potency result with C2A, with CP185, with CP191, in the assay on CP192, in the assay with CP194 and in the assay on CP201 was “inactive” each time. Besides, the Potency entry in the assay on CP203 and in the assay with CP211 was “inactive” each time.
On to `O=C(Nc1ccc(Cl)cc1)Nc1ccc(Cl)c(Cl)c1`, for which the Potency in assay [6] (parasite line A) was 3.16 µM (active); in assay [6] (parasite line B) it was 3.98 µM (active); with 3D7, 5.01 µM (active); in the assay with 7G8 it was 0.501 µM (active); in the assay with AA1029 it was 5.62 µM (active); in the assay with AS120 it was 2.24 µM (active). The Potency in the assay on ATS189 is 3.16 µM (active); in the assay with ATS95 it was 3.16 µM (active); in the assay on C2A, 3.16 µM (active); in the assay on CP185 it was 2.51 µM (active); in the assay with CP191, 2.82 µM (active); with CP192, 9.53 µM (active). In addition, the Potency with CP194 is 6.01 µM (active); in the assay on CP201, 7.57 µM (active); with CP203, 4.26 µM (active); with CP211, 6.01 µM (active).
Take `O=[N+]([O-])c1ccc(-c2nc(-c3ccc(F)cc3)c(-c3ccncc3)[nH]2)cc1`: the figures for the Z-AUC in assay [5], in assay [5] (setting [7]) and in assay [5] (measured here: PEO4 Z-AUC) were 1.31 (inactive), 0.274 and 0.382, respectively.
For the molecule `CCC1=C[C@@H]2CN(C1)Cc1c([nH]c3ccccc13)[C@@](C(=O)OC)(c1cc3c(cc1OC)N(C)[C@H]1[C@@](O)(C(=O)OC)[C@H](OC(C)=O)[C@]4(CC)C=CCN5CC[C@]31[C@@H]54)C2`, the values for the Z-AUC in assay [5], in [5] (setting [7]) and in assay [5] (measured here: PEO4 Z-AUC) were -1.05 (inactive), -1.03 and -1.04, respectively.
